Measured values reported in PubChem BioAssay (Tox21).
Results filed as inconclusive are left out. Unmarked numbers belong to inactive results. Activity calls are given as the source filed them. The call rests on the fitted dose curve; in most records, active means well fitted activation curve with a large enough effect in the repeat runs; inconclusive means weak or mixed curves; inactive means no such curve, though single readings can be large or run the other way.

The molecules below were run against Nuclear receptor subfamily 1 group I member 2 (Homo sapiens) (UniProt O75469) (assay: Human pregnane X receptor (PXR) small molecule agonists, qHTS assay (AID 1346982; further: nearly all actives have a fitted effect of over 35% in size)). Settings: PXR-Luc HepG2, CYP3A4 luciferase reporter, 24 h; series mostly up to 92.4 µM; activation: at the top concentration.
In short: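 PXR-Luc HepG2 reporter cells (CYP3A4-driven luciferase) in 5% charcoal-stripped FBS medium, plated 5 h before compound addition, then treated 24 h at 37C. Luciferase read by ONE-Glo luminescence after 30 min at room temperature.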
On the % scale 0 is the no-effect control and ±100 the full control effect; potency means the concentration at half of the fitted maximal effect.

Chain of Nuclear receptor subfamily 1 group I member 2 (Homo sapiens) (O75469 whole entry, looked up): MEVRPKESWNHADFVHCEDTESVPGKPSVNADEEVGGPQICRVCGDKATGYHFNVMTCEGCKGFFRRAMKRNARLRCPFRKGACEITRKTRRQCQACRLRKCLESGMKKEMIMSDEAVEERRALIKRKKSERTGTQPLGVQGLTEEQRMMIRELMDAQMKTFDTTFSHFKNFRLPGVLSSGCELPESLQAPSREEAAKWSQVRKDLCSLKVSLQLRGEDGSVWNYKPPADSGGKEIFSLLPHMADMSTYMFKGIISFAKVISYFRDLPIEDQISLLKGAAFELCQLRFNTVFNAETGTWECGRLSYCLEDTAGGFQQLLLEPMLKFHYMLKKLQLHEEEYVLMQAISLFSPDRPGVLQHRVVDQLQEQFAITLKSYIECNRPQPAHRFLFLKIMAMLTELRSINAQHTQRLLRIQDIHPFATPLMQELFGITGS

SMILES	activation	Potency
O=C(O)CN(CCN(CC(=O)O)CC(=O)O)CCN(CC(=O)O)CC(=O)O	8.36% [at 19 µM]	–
CN1CCN(C2=Nc3cc(F)ccc3Cc3ccccc32)CC1	21.5% [at 42.5 µM]	–
Nc1ccc(Oc2ccc(N)c(N)c2)cc1	–	19.3 µM (active)
COc1cc2c(cc1N)oc1ccccc12	–	27.9 µM (active)
C[C@@H](N)C(=O)O	-0.134% [at 42.5 µM]	–
CCCCC(=O)O[C@]1(C(=O)CO)[C@H](C)C[C@H]2[C@@H]3CCC4=CC(=O)C=C[C@]4(C)[C@@]3(F)[C@@H](O)C[C@@]21C	11.7% [at 42.5 µM]	–
Nc1ccc2ccccc2c1S(=O)(=O)O	–	62.3 µM (active)
NC(=O)NS(=O)(=O)c1ccc(Cl)cc1	1.92% [at 42.5 µM]	–
O=C(O)[C@@H](O)[C@H](O)[C@H](O)[C@@H](O)C(=O)O	-5.93% [at 42.5 µM]	–
CCOc1ccc(NS(=O)(=O)c2ccc(N)cc2)nn1	-5.99% [at 42.5 µM]	–
Cc1ccccc1C(=O)Nc1ccc(C(=O)N2CCCC(O)c3cc(Cl)ccc32)c(C)c1 (stereo not drawn)	16% [at 42.5 µM]	–
CCCCCCn1c(=O)c2c(ncn2C)n(C)c1=O	12% [at 42.5 µM]	–
CC(C)c1ccccc1	-12.5%	–
CCCc1c2oc(C(=O)O)cc(=O)c2cc2c(=O)cc(C(=O)O)n(CC)c12	0.482% [at 42.5 µM]	–
N#CSCC(=O)O	-0.629% [at 42.5 µM]	–
CC(C)CCCCCCc1ccc(OCCOCCO)cc1	–	97.2 µM (active)
CCc1nnc(NS(=O)(=O)c2ccc(N)cc2)s1	-5.42% [at 42.5 µM]	–

SMILES	activation	Potency
C=CCc1cc(OC)c(O)c(C(=O)NCCO)c1	14.3% [at 42.5 µM]	–
CC(=O)O[C@H]1CC[C@@]2(C)C(=CC[C@@H]3[C@@H]2CC[C@]2(C)C(C(C)=O)=CC[C@@H]32)C1	2.93% [at 42.5 µM]	–
COc1ccc2nc(NC(=O)Nc3ccccc3)sc2c1	–	1.88 µM (active)
CCCCC(CC)COC(=O)COc1cc(Cl)c(Cl)cc1Cl (stereo not drawn)	13%	–
O=C1Nc2ccc([N+](=O)[O-])cc2C1=O	4.72%	–
Cc1nc(N)nc(N)c1-c1ccc(Cl)c(Cl)c1	9.26% [at 42.5 µM]	–
O=Cc1ccc(O)c(O)c1O	18.7% [at 42.5 µM]	–
CC(C)OC(C)C	-5.18%	–
O=C(O[C@@H](C(=O)O)[C@@H](OC(=O)c1ccccc1)C(=O)O)c1ccccc1	-12.6%	–
Cc1ccc([N+](=O)[O-])c(N)c1	–	66.9 µM (active)
CCC(=O)c1ccc2c(c1)N(CCCN(C)C)c1ccccc1S2	6.65% [at 42.5 µM]	–
CCCCCCCOC(=O)CCC	8.57%	–
OCc1c2ccccc2cc2ccccc12	–	48.7 µM (active)
CN(CCCN1c2ccccc2CCc2ccccc21)CC(=O)c1ccc(Cl)cc1	–	18.8 µM (active)
CCc1cc(Cl)c(OC)c(C(=O)NC[C@@H]2CCCN2CC)c1O	–	7.5 µM (active)
CCCCNC(=S)NCCCC	–	34.4 µM (active)
